According to PubChem BioAssay (NCI):
This is part of a sample that, as a whole, favours compounds with a hit. Of some 83,000 tested, about 20% had one in any assay.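 Percent growth is the endpoint: 0 to 100 indicates growth inhibition (40 means 60% inhibition), 0 means no net growth, and negative values indicate cell death.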 Unmarked numbers belong to inactive results. Activity calls are given as the source filed them. Rule for the calls: active = growth percent below 10; inactive = the rest.

What was measured:
Test in all cases: NCI-60 one-dose screen, 48 h (100 = growth as untreated, 0 = no growth, -100 = all killed)
Conditions in all cases: 10 µM unless noted
[1] = test system: HCT-15 colon
[2] = test system: HT29 colon
[3] = test system: SNB-75 CNS
[4] = test system: SNB-19 CNS
[5] = test system: U251 CNS
[6] = test system: PC-3 prostate
[7] = test system: SK-MEL-5 melanoma
[8] = test system: UACC-62 melanoma
[9] = test system: LOX IMVI melanoma
[10] = test system: SK-MEL-28 melanoma
[11] = test system: SK-MEL-2 melanoma
[12] = test system: EKVX NSCLC
[13] = test system: UO-31 renal
[14] = test system: TK-10 renal
[15] = test system: ACHN renal
[16] = test system: CAKI-1 renal
[17] = test system: A498 renal
[18] = test system: CCRF-CEM leukemia
[19] = test system: MOLT-4 leukemia
[20] = test system: SN12C renal

Cc1cccc(N=Nc2cccc(C)c2)c1
growth [1]: 96.3% | growth [2]: 102% | growth [3]: 132% | growth [4]: 92.4% | growth [5]: 106% | growth [6]: 104% | growth [7]: 105% | growth [8]: 92.8% | growth [9]: 105% | growth [10]: 107% | growth [11]: 110% | growth [12]: 96.2% | growth [13]: 86.8% | growth [14]: 114% | growth [15]: 99.8% | growth [16]: 96.2% | growth [17]: 93.8% | growth [18]: 108% | growth [19]: 111%

CC1(C)CC(=O)C2=C(C1)C(c1ccc(Cl)cc1)n1ncc(C#N)c1N2 (stereo not given)
growth [1]: 105% | growth [2]: 106% | growth [3]: 75.6% | growth [4]: 96.5% | growth [5]: 97.8% | growth [6]: 90.4% | growth [7]: 95.4% | growth [8]: 89.8% | growth [9]: 107% | growth [10]: 112% | growth [11]: 103% | growth [12]: 92.8% | growth [13]: 85.5% | growth [14]: 107% | growth [15]: 93.2% | growth [16]: 90.3% | growth [17]: 103% | growth [18]: 98.4% | growth [19]: 98.1%

COc1ccc(CNc2ccc3nc(NC(=O)CN4CCCCCC4)sc3c2)cc1
growth [1]: 70.9% | growth [2]: 60.6% | growth [3]: 131% | growth [4]: 96.1% | growth [5]: 85.4% | growth [6]: 65.8% | growth [7]: 67.8% | growth [9]: 78.5% | growth [10]: 101% | growth [11]: 85.4% | growth [12]: 80.1% | growth [20]: 87.3% | growth [13]: 80.6% | growth [14]: 117% | growth [15]: 89.8% | growth [16]: 85.2% | growth [17]: 90.3% | growth [18]: 58.6% | growth [19]: 61.1%

COc1ccc(/C=N/Nc2c3ccccc3nc3ccccc23)cc1
growth [1]: 92.6% | growth [2]: 93.9% | growth [3]: 93.4% | growth [4]: 92.4% | growth [5]: 93.4% | growth [6]: 83.1% | growth [7]: 90.4% | growth [8]: 91.1% | growth [9]: 92.9% | growth [10]: 108% | growth [11]: 82.2% | growth [12]: 86.9% | growth [13]: 76.1% | growth [14]: 107% | growth [15]: 98.9% | growth [16]: 88.2% | growth [17]: 69.6% | growth [18]: 90.8% | growth [19]: 90.3%

COC(=O)c1c2c(c(C)[n+]([O-])c1C)C(=O)C(NCc1ccccc1)=CC2=O
growth [1]: 5.71% (active) | growth [2]: 12.7% | growth [3]: 125% | growth [4]: 7.59% (active) | growth [5]: 1.71% (active) | growth [6]: 8.92% (active) | growth [7]: -84.9% (active) | growth [9]: 8.65% (active) | growth [10]: 61.3% | growth [11]: 23.6% | growth [12]: 34% | growth [20]: 2.86% (active) | growth [13]: 42.1% | growth [14]: 113% | growth [15]: 35.4% | growth [16]: 22.3% | growth [17]: 98.6% | growth [18]: 21.9% | growth [19]: 16.4%

CCOC(=O)C#Cc1c(C(=O)OCC)nnn1[C@@H]1O[C@H](COC)[C@@H](OC)[C@H]1OC
growth [1]: -12.2% (active) | growth [2]: 24.9% | growth [3]: 72.9% | growth [4]: 97.9% | growth [5]: 102% | growth [6]: 92.4% | growth [7]: 98.3% | growth [9]: 67% | growth [10]: 96.3% | growth [11]: 92% | growth [12]: 107% | growth [20]: 82.5% | growth [13]: 29.2% | growth [14]: 11.1% | growth [15]: -35.3% (active) | growth [16]: -91.2% (active) | growth [17]: 99.1% | growth [18]: 27.7%

CC(C)CCC[C@@H](C)[C@H]1CC[C@H]2[C@@H]3CC=C4c5sc(Nc6cc(C(F)(F)F)cc(C(F)(F)F)c6)nc5CC[C@]4(C)[C@H]3CC[C@]12C
growth [1]: 101% | growth [2]: 110% | growth [3]: 95.5% | growth [4]: 98.6% | growth [5]: 96% | growth [6]: 92.8% | growth [7]: 100% | growth [9]: 96.8% | growth [10]: 113% | growth [11]: 124% | growth [12]: 97% | growth [20]: 92.3% | growth [13]: 73.4% | growth [15]: 106% | growth [16]: 85.6% | growth [17]: 123% | growth [18]: 107% | growth [19]: 103%

N#Cc1ccccc1-c1ccc(CN2C(=O)S/C(=C\c3ccc(Br)cc3)C2=O)cc1
growth [1]: 98.7% | growth [2]: 104% | growth [3]: 82.8% | growth [4]: 93.5% | growth [5]: 96.4% | growth [7]: 98.7% | growth [8]: 88.7% | growth [9]: 101% | growth [10]: 108% | growth [11]: 102% | growth [12]: 87.8% | growth [20]: 91.6% | growth [13]: 91% | growth [14]: 110% | growth [15]: 104% | growth [16]: 85.4% | growth [17]: 107% | growth [18]: 100% | growth [19]: 106%
